In experiment [1] the target is Lysosomal acid glucosylceramidase (Homo sapiens) (UniProt P04062). The experiment can be described thus: Glucocerebrosidase-p2 (AID 348; in the data active = potency below about 10 µM; note: potency is the fitted concentration of half-maximal effect). To be noted: purified GBA, blue fluorogenic substrate, 40 min. In short, it runs like this: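 Normal human glucocerebrosidase (0.2 nM) with blue fluorogenic substrate (80 uM final) in citrate/phosphate pH 5.9 with 10mM sodium taurocholate, 0.01% tween-20; 40 min RT, NaOH/glycine stop; fluorescence Ex 365/Em 440; AC50 from a titration from 0.6 nM upwards.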
Lysosomal acid glucosylceramidase (Homo sapiens), sequence (P04062 whole entry, looked up): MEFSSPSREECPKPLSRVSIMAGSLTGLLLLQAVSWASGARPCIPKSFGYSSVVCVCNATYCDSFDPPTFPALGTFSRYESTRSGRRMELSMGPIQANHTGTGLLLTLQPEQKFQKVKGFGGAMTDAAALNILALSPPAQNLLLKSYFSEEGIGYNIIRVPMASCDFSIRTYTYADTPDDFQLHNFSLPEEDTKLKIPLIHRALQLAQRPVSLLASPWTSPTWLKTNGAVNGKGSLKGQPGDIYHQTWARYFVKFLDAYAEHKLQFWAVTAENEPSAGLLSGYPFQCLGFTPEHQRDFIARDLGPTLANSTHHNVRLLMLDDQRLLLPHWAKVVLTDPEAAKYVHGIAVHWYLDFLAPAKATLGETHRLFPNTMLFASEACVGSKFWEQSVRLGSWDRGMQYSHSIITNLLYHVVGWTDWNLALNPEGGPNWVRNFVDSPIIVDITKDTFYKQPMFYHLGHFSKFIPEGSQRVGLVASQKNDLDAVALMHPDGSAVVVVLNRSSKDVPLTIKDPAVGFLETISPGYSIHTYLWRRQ

A short description of experiment [2]: NFAT Signaling Pathway (AID 444; active = well fitted curve in either direction with a large enough effect, not every such curve was filed as active;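 note: carbachol stimulus at about its EC50 of 1 µM final; % is set by controls: 0 for no effect and ±100 for the full control effect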). To be noted: Jurkat NFAT-bla M1, carbachol, beta-lactamase ratio, 5 h; at 7.69 µM (top of the series) unless noted. In short, it runs like this: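 Read-out: CCF4 FRET ratio (460 nm/530 nm) after 1 h RT dye loading, used for %activity and AC50 from titration series. Cells: Jurkat NFAT-β-lactamase/M1 line, treated with compound plus 1 uM carbachol for 5 h, 37 °C.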

The nature of experiment [3]: Stat Signaling Pathway (AID 446; active = well fitted curve in either direction with a large enough effect, not every such curve was filed as active;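 note: ME-180 cervical cancer cells given 40 pM IL-6 alongside compound; SIE-controlled beta-lactamase reporter measured as 460/530 nm FRET emission ratio; % is set by controls: 0 for no effect and ±100 for the full control effect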). In short, it runs like this: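 Compound effects on IL-6-induced STAT reporter activity were measured in ME-180 cells. After overnight culture, cells were co-treated with 40 pM IL-6 for 5 hrs before beta-lactamase substrate loading at room temperature.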
In experiment [4] the target is Glucocorticoid receptor (Homo sapiens) (UniProt P04150). The experiment is described as follows: GR-GFP Redistribution (AID 450;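 active = compounds whose dose series gives a full or clear partial fitted curve of increased nuclear translocation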; note: potency is the fitted concentration of half-maximal effect). To be noted: U2OS GR-GFP nuclear translocation, laser cytometry, 2 h.
Glucocorticoid receptor (Homo sapiens), sequence (P04150 whole entry, looked up, the tested form may be a part): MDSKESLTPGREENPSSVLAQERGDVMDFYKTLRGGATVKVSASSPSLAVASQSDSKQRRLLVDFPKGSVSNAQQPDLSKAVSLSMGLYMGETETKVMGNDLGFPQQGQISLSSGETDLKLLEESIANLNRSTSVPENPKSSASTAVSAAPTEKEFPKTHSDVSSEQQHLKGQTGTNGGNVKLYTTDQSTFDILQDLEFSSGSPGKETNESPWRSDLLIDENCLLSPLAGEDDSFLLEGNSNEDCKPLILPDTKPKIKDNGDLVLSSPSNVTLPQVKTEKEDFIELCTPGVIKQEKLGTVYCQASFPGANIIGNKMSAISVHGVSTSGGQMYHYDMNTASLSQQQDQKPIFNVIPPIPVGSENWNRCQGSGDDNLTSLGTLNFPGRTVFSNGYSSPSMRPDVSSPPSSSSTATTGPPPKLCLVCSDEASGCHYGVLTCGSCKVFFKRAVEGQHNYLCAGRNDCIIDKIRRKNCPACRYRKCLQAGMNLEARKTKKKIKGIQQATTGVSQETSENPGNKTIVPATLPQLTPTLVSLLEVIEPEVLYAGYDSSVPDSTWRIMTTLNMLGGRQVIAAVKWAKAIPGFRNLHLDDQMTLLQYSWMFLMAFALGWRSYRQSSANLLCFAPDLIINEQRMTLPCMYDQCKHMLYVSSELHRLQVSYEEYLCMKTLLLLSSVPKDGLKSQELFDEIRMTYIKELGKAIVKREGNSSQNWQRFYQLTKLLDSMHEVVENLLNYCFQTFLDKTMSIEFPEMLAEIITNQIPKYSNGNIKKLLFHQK
Experiment [5] shares this target. The experiment can be described thus: GR-EFC Redistribution (AID 451; calls by dose curve; note: potency is the fitted concentration of half-maximal effect). To be noted: CHO-K1 GR-EFC translocation, beta-gal luminescence, 2 h. In short, it runs like this: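 Translocation of GR-ED fusion to nuclear EA restores b-gal, read by luminescence after 1 h room-temperature detection. Engineered CHO-K1 biosensor cells, 1,000/well, exposed 2 h at 37 C to titrations up to 46 uM final.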

In experiment [6] the target is Mitogen-activated protein kinase 10 (Mus musculus) (UniProt Q61831). The experiment can be described thus: JNK3 AlphaScreen Assay (AID 530; active = well fitted curve in either direction with a large enough effect, not every such curve was filed as active;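 note: kinase came from lysate of stimulated human HepG2 cells; signal reports phosphorylation of biotinylated GST-cJun 1-79 at Ser73 with 10 µM ATP; % is set by controls: 0 for no effect and ±100 for the full control effect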). The method in brief:
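Kinase buffer: 20 mM Tris-HCl pH 7.6, 10 mM MgCl2, 1 mM DTT, 0.1 mM Na3VO4, 0.01% Tween-20; ATP 10 uM. Substrate biotin-GST-cJun(1-79), enzyme from activated HepG2 lysates. Detection by Ser73 phospho-antibody AlphaScreen.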
For orientation: Bead proximity is the source of the signal in Alpha formats.

Experiment [7] concerns the target 3',5'-cyclic-AMP phosphodiesterase 4B (Homo sapiens) (UniProt Q07343). The experiment can be described thus: qHTS Assay for Inhibitors of PDE-IV (AID 607; active = well fitted activation curve with a large enough effect in the main read-out, with a control signal flat, not every such curve was filed as active; note: % of control where 0% means no effect). The method in brief:
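ACTOne HEK293 cells carry a modified cAMP-gated CNG channel and express endogenous PDE4; plated 1000 cells/well, compounds up to 22.9 uM final. Membrane-potential dye fluorescence (ex 535/em 590) was read; parental cells received 10 uM forskolin + 100 uM RO 20-1724.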
On the technique in general: qHTS replaces the single test concentration by a dilution series.

The target in experiment [8] is Dual specificity protein kinase CLK4 (Homo sapiens) (UniProt Q9HAZ1). The experiment is described as follows: qHTS Assay for Inhibitors of CDC-like Kinase 4 (ADP-FP Assay) (AID 1795). Note: potency is the fitted concentration of half-maximal effect; nearly all actives have a fitted effect of over 60% in size. In short, it runs like this:
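Kinase activity was measured as ADP production using Transcreener orange tracer (4 nM) and ADP antibody (1 ug/mL) fluorescence polarization, with ADP calculated from a calibration curve. The 1 h reaction contained 6.25 nM Clk4, 1 uM ATP and 100 uM RS peptide at pH 7.5 with Mg2+.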

Experiment [9] concerns the target Ubiquitin carboxyl-terminal hydrolase 1 (Homo sapiens) (UniProt O94782). The experiment is described as follows: Inhibitors of USP1/UAF1: Pilot qHTS (AID 504865).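 Note: rhodamine fluorescence freed from ubiquitin-rhodamine substrate followed over time; top concentration of the series differs between compounds; % is set by controls: 0 for no effect and ±100 for the full control effect; nearly all actives have a fitted effect of over 35% in size.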 In short, it runs like this: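 Deubiquitinase activity followed as kinetic rhodamine fluorescence release from 150 nM Ub-Rho. 1 nM USP1/UAF1 with compound, after 15 min room-temperature preincubation, in HEPES pH 7.8 buffer containing TCEP, EDTA, BSA and Tween-20.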

Experiment [10] deals with Glutathione peroxidase 1 (Homo sapiens) (UniProt P07203). The experiment can be described thus: Primary qHTS Assay for Inhibitors of Recombinant Selenoprotein Glutathione Peroxidase 1 (GPX1) (AID 1845191). Note: nearly all actives have a fitted effect of over 65% in size. The method in brief:
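NADPH consumption tracked by fluorescence at 340/450 nm between t=0 and t=15 min, room temperature. Final mix: 10 nM GPX1, 100 nM glutathione reductase, 1 mM GSH, 0.5 mM NADPH, 0.5 mM cumene hydroperoxide, 0.01% BSA; 30 min compound–enzyme preincubation.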

Inconclusive results are not listed. Active and inactive are the calls of the source. Unless noted, calls come from the whole dose curve; as a rule, active = well fitted inhibition curve with a large enough effect; inconclusive = small, poorly fitted or top-dose-only effect; inactive = flat fitted curve, though single readings scatter.

Glutathione peroxidase 1 (Homo sapiens), sequence (P07203 whole entry, looked up): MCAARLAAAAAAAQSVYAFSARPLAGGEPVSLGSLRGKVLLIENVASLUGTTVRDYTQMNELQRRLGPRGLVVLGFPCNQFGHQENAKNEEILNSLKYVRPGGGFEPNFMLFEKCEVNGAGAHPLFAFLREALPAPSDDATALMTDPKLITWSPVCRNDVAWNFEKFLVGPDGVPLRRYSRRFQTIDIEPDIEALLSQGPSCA
Ubiquitin carboxyl-terminal hydrolase 1 (Homo sapiens), sequence (O94782 whole entry, looked up): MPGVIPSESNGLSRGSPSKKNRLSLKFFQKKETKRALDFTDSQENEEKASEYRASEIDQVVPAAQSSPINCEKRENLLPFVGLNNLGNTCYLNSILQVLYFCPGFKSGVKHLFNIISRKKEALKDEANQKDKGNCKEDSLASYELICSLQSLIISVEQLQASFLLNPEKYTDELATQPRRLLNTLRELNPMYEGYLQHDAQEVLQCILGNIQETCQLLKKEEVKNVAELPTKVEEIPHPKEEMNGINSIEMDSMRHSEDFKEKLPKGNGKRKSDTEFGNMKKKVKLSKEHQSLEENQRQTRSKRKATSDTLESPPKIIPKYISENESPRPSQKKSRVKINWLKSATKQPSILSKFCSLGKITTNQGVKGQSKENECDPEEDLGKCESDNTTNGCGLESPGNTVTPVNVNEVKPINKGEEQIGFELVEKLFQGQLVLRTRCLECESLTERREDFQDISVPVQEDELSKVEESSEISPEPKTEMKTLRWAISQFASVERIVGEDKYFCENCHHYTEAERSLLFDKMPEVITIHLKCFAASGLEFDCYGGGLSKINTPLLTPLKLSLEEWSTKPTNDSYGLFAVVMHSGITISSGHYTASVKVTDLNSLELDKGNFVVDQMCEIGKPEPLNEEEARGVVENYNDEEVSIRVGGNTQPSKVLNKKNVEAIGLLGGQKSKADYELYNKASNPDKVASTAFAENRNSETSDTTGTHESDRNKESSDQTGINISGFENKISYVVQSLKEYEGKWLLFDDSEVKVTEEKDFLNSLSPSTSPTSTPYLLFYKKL
Dual specificity protein kinase CLK4 (Homo sapiens), sequence (Q9HAZ1 whole entry, looked up): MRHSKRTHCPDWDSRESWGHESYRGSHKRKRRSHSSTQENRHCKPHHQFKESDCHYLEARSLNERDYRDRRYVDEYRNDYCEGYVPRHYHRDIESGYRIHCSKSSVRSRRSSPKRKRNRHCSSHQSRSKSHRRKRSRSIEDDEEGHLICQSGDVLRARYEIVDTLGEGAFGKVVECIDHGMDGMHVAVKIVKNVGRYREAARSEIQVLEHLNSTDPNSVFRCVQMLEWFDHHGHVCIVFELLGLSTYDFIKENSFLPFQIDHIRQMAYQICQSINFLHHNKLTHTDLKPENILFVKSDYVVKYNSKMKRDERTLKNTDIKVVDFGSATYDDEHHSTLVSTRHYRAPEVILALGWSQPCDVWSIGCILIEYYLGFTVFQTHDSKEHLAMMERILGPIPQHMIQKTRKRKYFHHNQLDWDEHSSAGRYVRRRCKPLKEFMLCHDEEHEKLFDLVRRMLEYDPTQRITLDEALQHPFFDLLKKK
3',5'-cyclic-AMP phosphodiesterase 4B (Homo sapiens), sequence (Q07343 whole entry, looked up): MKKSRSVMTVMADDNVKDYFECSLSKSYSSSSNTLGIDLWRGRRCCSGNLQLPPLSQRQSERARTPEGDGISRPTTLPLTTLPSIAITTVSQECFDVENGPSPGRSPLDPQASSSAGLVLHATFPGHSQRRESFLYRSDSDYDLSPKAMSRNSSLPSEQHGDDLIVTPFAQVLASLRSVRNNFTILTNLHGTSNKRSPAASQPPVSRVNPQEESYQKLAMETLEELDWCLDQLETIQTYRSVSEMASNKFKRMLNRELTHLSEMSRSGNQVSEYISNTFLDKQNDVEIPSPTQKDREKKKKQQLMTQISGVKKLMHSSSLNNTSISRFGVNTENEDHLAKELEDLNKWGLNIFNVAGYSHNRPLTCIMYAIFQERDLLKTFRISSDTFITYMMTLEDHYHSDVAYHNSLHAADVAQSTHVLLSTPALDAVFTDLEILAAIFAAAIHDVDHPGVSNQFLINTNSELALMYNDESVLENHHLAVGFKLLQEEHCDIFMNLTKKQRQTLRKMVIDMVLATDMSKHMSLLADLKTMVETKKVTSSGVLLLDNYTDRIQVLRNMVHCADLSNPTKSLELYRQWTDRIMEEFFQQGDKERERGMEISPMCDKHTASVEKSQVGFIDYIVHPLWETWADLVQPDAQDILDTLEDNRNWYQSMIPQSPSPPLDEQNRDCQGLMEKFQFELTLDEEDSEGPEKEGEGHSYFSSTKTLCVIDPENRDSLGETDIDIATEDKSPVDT

Turning to `COc1ccc2[nH]cc(CCNc3ncncc3-c3ccoc3)c2c1`, the Potency in experiment [1] was > 11.4 µM (inactive); in experiment [4], > 46 µM (inactive); in experiment [5] it was > 46 µM (inactive); in experiment [8], 3.55 µM (active). Moreover, in experiment [2], the activity change, negative = inhibition is -12% (inactive). In addition, the call in experiment [3] was inactive. For the same compound, the Potency entry in experiment [6], in experiment [7] and in experiment [9] was “inactive” throughout.
Regarding `Cc1cc(C)n(CCc2nc3c4ccccc4nc(N4CCN(c5cccc(C)c5C)CC4)n3n2)n1`, the Potency result in [10] was “inactive”.
On the same count and under the same terms, then `CCCCCCCCCC(=O)OCCN1CCN(CC/C=C2\c3ccccc3Sc3ccc(C(F)(F)F)cc32)CC1`, with “inactive”.

(Values after PubChem BioAssay (NCATS).)
